Shown are actives, neighbours in structure and some others; about 1.1% of the full set was active somewhere.
TNFa cytotox: toxic to HUVEC cells under TNF alpha stimulation; HUVEC TNFalpha-stimulated, Hoechst cell count, imaging; cell count reduction, % at 2 µM; actives 0.17% (n = 93,000);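 active = cell count reduction exceeding the screen mean by over 5 SD, scaled to untreated wells per plate, cut at about 78% in these data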;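 also: cells counted after 24 h of TNF alpha exposure following the 1 h pretreatment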
VCAM1 TNFa inh: reduces TNF alpha induced VCAM1 expression in HUVEC | HUVEC TNFa-induced VCAM-1 immunofluorescence, high-content imaging | actives 0.48% (n = 95,000) | inhibition, % at 2 µM;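 active = inhibition above the batch mean plus 3 SD, with images confirmed as a hit by eye, cut at about 37% in these data; inconclusive = inhibition above that limit but hit not confirmed in images; inactive = inhibition not above that limit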;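 also: 0% = TNF-stimulated DMSO wells and 100% = unstimulated control wells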
E-sel TNF inh: TNF alpha driven E-selectin expression inhibition. AID 1246. actives 0.71% (n = 120,000). HUVEC TNFa-induced E-selectin immunofluorescence, high content. inhibition, % at 2 µM;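 active = inhibition above the batch mean plus 3 SD, and confirmed as a hit on visual image review, cut at about 43% in these data; inconclusive = passes the inhibition cutoff but fails visual image review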;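 also: 0% = TNF-stimulated DMSO wells and 100% = unstimulated control wells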
cytoskel mod: alters cytoskeleton assembly in HUVEC cells | HUVEC TNFa F-actin phalloidin imaging, high content | inhibition, % at 2 µM | actives 0.18% (n = 91,000) | AID 836;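 active = inhibition above the batch mean plus 3 SD and confirmed as a hit by visual image inspection, cut at about 30% in these data, passing the limit was not always enough; inconclusive = above the inhibition threshold but rejected on visual inspection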
* hit, by the source's call; ? = inconclusive; / = not tested or not shown.

SMILES | TNFa cytotox | VCAM1 TNFa inh | E-sel TNF inh | cytoskel mod
CCC(SCC(=O)OC)C(=O)Nc1nnc(C(C)C)s1 (stereo not given) | -28 | 3 | 67* | 19
Cn1cccc1/C=N/n1c(-c2ccccc2)n[nH]c1=S | -18 | -14 | -21 | 12
CCCCCOC(=O)Cn1c(=O)oc2ccccc21 | / | / | -22 | /
COc1ccc(CC(=O)NC(C)c2nnc(SCCOc3ccc(OC)cc3)n2C)cc1 (stereo not given) | 83* | 8 | 10 | 7
CCOCCCNS(=O)(=O)c1ccc(-n2cnnn2)c(OC)c1 | -6 | 8 | 19 | 11
CCc1nnc(NC(=O)CSc2nnc(COc3ccccc3)n2Cc2ccccc2)s1 | 45 | -5 | 10 | -22
CCOc1cccc(C(=O)NNC(=O)CCC(=O)O)c1 | / | / | -19 | /
COc1cc(-c2noc(CCC(=O)Nc3cccnc3)n2)cc(OC)c1OC | 2 | 7 | 62* | -13
Cc1csc(NC(=O)CSc2nnc(-c3cccs3)n2C)n1 | -27 | 12 | -13 | 65*
CC[C@H](C)[C@@H]1NC(=O)c2cc([N+](=O)[O-])cc(I)c2NCC[C@@H](C(N)=O)NC(=O)[C@H](CCCN=C(N)N)NC1=O | / | / | 83* | /
C=C(C)c1cccc(C(C)(C)NC(=O)Nc2ncccn2)c1 | 95* | 99* | -52 | 74*
CC(=O)Nc1ccc(S(=O)(=O)NC2(C(F)(F)F)C(=O)Nc3c2c(=O)[nH]c(=O)n3C)cc1 (stereo not given) | -5 | 1 | -33 | 34*
Cc1cc(C)n(CC(C)NCc2cn[nH]c2-c2ccc(C)c(C)c2)n1 (stereo not given) | / | / | -1 | /
O=C(c1ccc(COCC(F)(F)F)o1)N1CCCCCC1 | -22 | -14 | 74* | 5
NC(=O)NOCc1ccccc1 | / | / | 68* | /
CC(C)C(OC(=O)c1ccco1)C(=O)NC1CCCCC1 (stereo not given) | 11 | -6 | -12 | -24
CC1(C(=O)OCC(=O)c2c[nH]c3ccccc23)CC1(Cl)Cl (stereo not given) | -28 | -4 | -1 | 6
Cn1c(=O)[nH]c(=O)c2c1nc(N1CCN(Cc3ccccc3)CC1)n2CCCc1ccccc1 | -17 | -4 | / | -58
COc1ccc(C(=O)C(CN2CCCC2)c2ccccc2)cc1 (stereo not given) | -4 | 84* | / | 7
CC(C)Oc1ccc(C(CC(=O)O)n2cnnn2)cc1 (stereo not given) | / | / | -10 | /
O=C(COC(=O)C1c2ccccc2Oc2ccccc21)NC1CCS(=O)(=O)C1 (stereo not given) | -18 | 9 | / | 72*
CCOC(=O)C(C)(C)N(Cc1ccc(Cl)cc1)S(=O)(=O)c1ccc(Cl)c([N+](=O)[O-])c1 | / | / | 0 | /
O=Cc1ccc(OCc2ccccn2)cc1 | -26 | -1 | 45* | 15
O=C(NCC1CCCN(Cc2ccc3nonc3c2)C1)c1ccc(F)cc1 (stereo not given) | / | / | 2 | /
CCOc1ccc(S(=O)(=O)Nc2cc(OC)ccc2OC)cc1 | 67 | 59* | / | 3
SMILES | TNFa cytotox | VCAM1 TNFa inh | E-sel TNF inh | cytoskel mod
O=C(CN1CCOCC1)Nc1ccc(OCc2ccccc2)cc1 | 7 | -1 | 38 | -19
CCCCCn1c(CN2CCN(Cc3ccccc3)CC2)nc2c1c(=O)n(C)c(=O)n2C | -20 | 12 | 100* | -6
COc1cccc(CNC(=O)C2CCCN(S(=O)(=O)c3c(C)n[nH]c3C)C2)c1 (stereo not given) | 79* | -18 | / | 17
COc1ccc(C(=O)CN2C(=O)NC3(CCCc4ccccc43)C2=O)cc1OC (stereo not given) | 13 | 24 | 100* | 10
COCCCNCCCOc1ccc(C(C)(C)c2ccccc2)cc1 | / | / | -29 | /
O=[N+]([O-])c1ccc(/C=N/n2c(COc3ccccc3)n[nH]c2=S)cc1 | 53 | 43* | 30 | -3
CCOc1ccc2[nH]c(=O)c(CN(CCO)C(=O)c3ccc(F)cc3)cc2c1 | -8 | -8 | 38 | -22
CSc1ccccc1NC(=O)CN1CC(C)OC(C)C1 (stereo not given) | / | / | -8 | /
COc1ccccc1C1c2c(C)nn(-c3ccccc3)c2NC(=O)C1NC(=O)c1ccccc1 (stereo not given) | / | / | -42 | /
CC(C)NC(=O)NC(=O)COC(=O)c1cccc(S(=O)(=O)N2CCCCC2)c1 | / | / | 6 | /
COc1ccccc1CC1(C)NC(=O)N(CC(=O)N2CC(C)OC(C)C2)C1=O (stereo not given) | -1 | 4 | 87* | 3
Cc1ccc(-c2cc(C(=O)NCc3ccco3)no2)cc1 | -19 | -6 | -8 | 10
C=CCNS(=O)(=O)c1nc(C)c(Cl)c(C)c1C#N | / | / | 79* | /
Cc1ccc(S(=O)(=O)NC2CCCc3ccccc32)cc1C (stereo not given) | -27 | -4 | 1 | 8
CC(=O)Nc1ccccc1C(=O)C(=O)NCCc1ccccc1 | / | / | -19 | /
CCOc1ccc(N2CC(C(=O)Nc3ccc(N4CCOCC4)cc3)CC2=O)cc1 (stereo not given) | -9 | -8 | 15 | -22
COC(=O)C(CC(C)C)NC(=O)/C=C/c1ccc(Cl)cc1 (stereo not given) | / | / | 16 | /
Cc1ccc(C(=O)N2CC(=O)Nc3ccc(F)cc3C2c2ccc(F)cc2)cc1[N+](=O)[O-] (stereo not given) | / | / | 9 | /
O=C(Cn1cccc1C(=O)c1ccccc1)NCc1ccco1 | -14 | -10 | / | -4

Assay outcomes as filed in PubChem BioAssay.
